# Beta cell apopt – blocks beta cell apoptosis; INS-1E cytokine-induced death, ATP luminescence, 48 h; percent of positive-control rescue, neutral wells zero; protection from apoptosis, % (test concentration not listed); 300,000 compounds, 0.8% hits;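 active = Every replicate reaches about 75%, or at least half do and their mean reaches it too, limit read from the data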;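 note: 0% = cytokine-treated negative control wells and 100% = positive control rescue; higher means more ATP so stronger rescue from cytokine killing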
# CSC inhib – cancer stem cell inhibition. cancer stem cell-like cells viability, luminescence. inhibition, % at 7.5 µM. 300,000 compounds, 1.1% hits; in the data active = inhibition above about 75%; tested in HMLE shEcad cells
# Mdm2 MdmX PPI – human Mdm2/MdmX binding inhibition | 330,000 compounds, 3% hits | SaOS-2 split-luciferase Mdm2/MdmX complementation, luminescence | inhibition, % at 8 µM | O15151+Q00987;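 active = inhibition of at least 50% at 8 µM in the primary screen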
# MPTP inh – permeability transition pore inhibition | isolated mouse mitochondria, Ca2+ swelling absorbance, 30 min | inhibition, % at 10 µM | 360,000 compounds, 1.4% hits | AID 602449;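 active = inhibition of 50% or more, scaled per plate between neutral and stimulator controls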;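 note: 0% = DMSO wells given calcium and 100% = 1 mM EGTA wells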
# GRIN3A LBD mod – modulators (binders) of human NR3A ligand-binding domain | NR3A LBD differential scanning fluorimetry, Tm shift; 0% = protein alone, 100% = glycine-bound protein | Tm shift relative to glycine control, % at 25 µM | 340,000 compounds, 2.5% hits | AID 1259313;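 active = melting temperature shift of at least 10% of the positive control shift, at one fixed dose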
# Gli-Sufu block – blocks Gli-Sufu signaling in a luciferase reporter. Sufu-KO-LIGHT fibroblasts, Gli luciferase reporter luminescence. inhibition, % at 5 µM. 340,000 compounds, 0.74% hits;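 active = inhibition above about 55%, limit read from the data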;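 note: 0% = DMSO-treated cells and 100% = wells with medium but no cells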
# Mdm2-MdmX conf – human Mdm2/MdmX binding inhibition, confirmed; shares compounds with Mdm2 MdmX PPI; luminescent assay; inhibition, % at 8 µM; 10,000 compounds, 55% hits; in the data active = inhibition above about 40%
# Full FLuc ctr – inhibits full-length luciferase, flagging false Mdm2/MdmX hits; 6,200 compounds, 77% hits; inhibition, % at 8 µM; shares compounds with Mdm2 MdmX PPI; SaOS-2 full-length luciferase counterscreen, luminescence;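 active = mean inhibition at 8 µM reaching about 37%, which flags the compound as non-specific, limit read from the data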;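 note: p53-null SaOS-2 cells with luciferase driven by a doxycycline-inducible promoter; compound on cells about two nights before reading with doxycycline added after day one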
# The depositor's hits bear a star; ? = inconclusive; nt = not tested or not shown. Only some compounds are listed: those with a hit (about 6.6% of all), similar ones and a draw of the others.
SMILES,Beta cell apopt,CSC inhib,Mdm2 MdmX PPI,MPTP inh,GRIN3A LBD mod,Gli-Sufu block,Mdm2-MdmX conf,Full FLuc ctr
COc1ccc(-c2nn(-c3ccccc3)cc2C(=O)N2c3ccc(C)cc3C3CN(C)CCC32)cc1 (centres undefined),15,nt,54*,-6,-1,nt,35,74*
O=C(Nc1ccc(N2CCOCC2)cc1)c1cc(-c2ccncc2)nc2ccccc12,-1,-7,0,0,0,-36,nt,nt
Cc1cc(C)n(-c2nnc3n2N=C(c2c[nH]c4ccccc24)CS3)n1,-5,43,56*,-1,-1,-19,46*,50*
Cc1cc(C)c2nc(SCC(=O)Nc3cc(C)on3)c(C#N)cc2c1,6,-9,58*,-2,0,19,8,nt
Cc1ccc(OCC(=O)N/N=C/c2cccc3cccnc23)cc1,-4,2,1,0,-1,9,nt,nt
O=C(NCc1ccccc1)c1cccc2c1C(=O)c1ccc(/C=C/c3ccccc3)cc1S2(=O)=O,31,nt,77*,1,0,-7,21,nt
COc1cccc(C(=O)N/N=C(/CCC(=O)O)c2ccccc2)c1,-2,-9,-44,1,-1,-1,nt,nt
CCOc1cc(/C=C/C(=O)c2ccc3c(c2)OCCO3)ccc1OCC(=O)N(C)C,-41,nt,55*,1,0,15,39,51*
COC(=O)c1ccc(-c2csc(NC(=O)c3ccc(S(=O)(=O)N4CCc5ccccc5C4)cc3)n2)cc1,-6,nt,51*,2,1,-7,10,nt
COc1ccc(CNCCC(c2ccc(F)cc2)c2ccc(OC(C)C)cc2)cc1OC (centres undefined),7,21,93*,3,-2,-25,34,76*
CCn1c(SCC(=O)NCCc2ccccc2)nc2c([nH]c3ccccc32)c1=O,14,19,59*,0,-5,12,32,nt
O=C(CN1c2ccccc2Sc2ccccc21)NNC(=O)Nc1cccc(Cl)c1,?,82*,67*,38,18*,2,24,90*
Cc1ccc(NC(=O)C[n+]2cc(-c3ccccc3)n3c2CCC3)cc1,2,-3,-3,1,1,3,nt,nt
COc1ccc(C2=Nn3c(nnc3-c3cccnc3)SC2)cc1OC,8,-23,51*,0,-4,5,22,nt
CCOC(=O)C1=C(c2ccccc2)N=c2s/c(=C\c3cccc(O)c3)c(=O)n2C1c1cccs1 (centres undefined),20,99*,78*,11,14*,3,29,nt
COc1cc(C)c(C(=O)CC(=O)c2c(C)cc(OC)cc2C)c(C)c1,75*,132*,51*,-2,1,3,16,nt
Cc1ccc(C)c(CN2CCC(CNC(=O)Nc3ccc(F)c(Cl)c3)CC2)c1,14,18,69*,2,-2,35,33,56*
CCCCSc1nnc2n(CCc3ccccc3)c(=O)c3c4c(sc3n12)COC(C)(C)C4,26,3,55*,3,0,6,25,nt
COc1ccc(NC(=O)Nc2cccc3c2O[C@H](CN(C)Cc2ccc(-c4ccccc4)cc2)[C@@H](C)CN([C@H](C)CO)C3=O)cc1,23,19,91*,2,-3,14,63*,31
CC(C)c1ccc(N(C(=O)c2snc(C(N)=O)c2N)C(C(=O)NC2CCCC2)c2ccncc2)cc1 (centres undefined),4,nt,3,1,-5,-4,nt,nt
COc1ccc(-c2cc(NC=O)c3ncc(-c4ccc(OC)c(OC)c4)n3c2)cc1,nt,nt,nt,0,nt,nt,nt,nt
c1ccc(CN2CCC(CNc3ncnc4ccccc34)C2)cc1 (centres undefined),nt,nt,nt,7,0,23,nt,nt
COc1cc(OC)cc(C(=O)NNC(=O)c2ccccc2Br)c1,0,0,-16,8,2,2,nt,nt
NC(N)=N/N=C/c1ccc(OCc2ccccc2)cc1,82*,36,55*,5,-10,11,23,nt
CC(=O)Nc1ccc(Oc2sc(C(=O)c3ccccc3)c(N)c2C#N)cc1,-37,35,61*,-1,-17,16,29,78*
COc1cccc(/C=C2\SC(=S)N(CCC(=O)NCCc3ccc(O)cc3)C2=O)c1,-19,51,99*,0,16*,14,84*,35
Cc1ccc(C(=O)NC(C#N)=C(Cl)Cl)cc1,nt,nt,100*,nt,-1,4,99*,53*

# Bioassay records from PubChem.
